# Laboratory results: ChEMBL document CHEMBL3988442, “University of Dundee, Small-Polar-MMV Screening Library” (2021)
# For part of these data: Entries with a potency or affinity are not part of this list.
# What was measured:
# Parameters in all cases: scale not given: direction of the effect not stated beside the values
# [1] = molecular target: Protein translocase subunit SecA (Escherichia coli (strain K12)) (UniProt P10408); experiment: Assay to Identify E. coli SecA ATPase Inhibitors; type: functional; conditions: 30 µM
# [2] = molecular target: T1, Ubiquitin-activating enzyme e1, putative (Leishmania donovani (strain BPK282A1)) (UniProt E9BSI1); experiment: Leishmania donovani Ubiquitin Activating Enzyme (LdE1); type: functional; conditions: 30 µM
# T1 sequence (whole entry): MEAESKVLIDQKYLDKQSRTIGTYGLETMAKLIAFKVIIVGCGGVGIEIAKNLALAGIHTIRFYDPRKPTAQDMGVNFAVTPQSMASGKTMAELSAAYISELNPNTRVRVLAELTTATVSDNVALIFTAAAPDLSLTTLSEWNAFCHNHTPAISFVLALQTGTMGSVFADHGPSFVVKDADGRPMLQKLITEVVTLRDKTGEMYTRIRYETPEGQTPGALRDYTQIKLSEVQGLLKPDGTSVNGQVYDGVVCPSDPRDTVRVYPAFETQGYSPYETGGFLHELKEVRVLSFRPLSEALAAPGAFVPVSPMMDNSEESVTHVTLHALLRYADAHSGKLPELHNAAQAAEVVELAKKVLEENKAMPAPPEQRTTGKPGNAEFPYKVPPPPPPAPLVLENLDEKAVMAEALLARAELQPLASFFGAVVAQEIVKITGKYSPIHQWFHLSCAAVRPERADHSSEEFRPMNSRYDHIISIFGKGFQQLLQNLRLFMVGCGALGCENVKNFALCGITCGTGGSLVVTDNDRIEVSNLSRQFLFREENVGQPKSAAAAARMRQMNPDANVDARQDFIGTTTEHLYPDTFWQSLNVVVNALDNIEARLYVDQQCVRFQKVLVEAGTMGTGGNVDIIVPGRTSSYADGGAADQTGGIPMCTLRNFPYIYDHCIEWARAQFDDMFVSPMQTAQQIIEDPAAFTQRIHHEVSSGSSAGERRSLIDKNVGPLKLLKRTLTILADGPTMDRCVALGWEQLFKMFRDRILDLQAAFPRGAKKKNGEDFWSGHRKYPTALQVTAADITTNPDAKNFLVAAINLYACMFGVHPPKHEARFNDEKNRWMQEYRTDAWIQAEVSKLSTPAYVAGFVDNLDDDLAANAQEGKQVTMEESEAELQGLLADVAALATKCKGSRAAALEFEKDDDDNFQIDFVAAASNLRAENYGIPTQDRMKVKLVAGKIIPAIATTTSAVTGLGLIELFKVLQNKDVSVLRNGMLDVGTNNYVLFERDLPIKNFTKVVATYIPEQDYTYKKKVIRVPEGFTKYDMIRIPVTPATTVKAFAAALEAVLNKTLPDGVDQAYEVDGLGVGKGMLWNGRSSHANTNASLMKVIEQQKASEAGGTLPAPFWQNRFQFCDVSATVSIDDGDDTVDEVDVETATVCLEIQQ
# [3] = molecular target: AMP-activated protein kinase, AMPK (Homo sapiens) (UniProt P54646+O43741+P54619+Q9UGJ0+Q9Y478+Q13131+Q9UGI9); experiment: AMP-dependent Kinase enzyme assay. An in vitro enzyme assay that detects ADP turnover that is directly proportional to AMPK activity. This uses naive AMPK that is activated during the assay with MK-8722; type: functional; conditions: 30 µM
# [4] = molecular target: Sialic acid-binding Ig-like lectin 9 (Homo sapiens) (UniProt Q9Y336); experiment: Hs-Siglec9 ALPHAscreen SOP 20170721; conditions: 10 µM
# [5] = system: Trypanosoma cruzi; experiment: Trypanosoma cruzi phosphomannomutase and mannose-1-phosphate guanylyltransferase assay; type: functional; conditions: 10 µM
# [6] = molecular target: T2, Arginase-2, mitochondrial (Homo sapiens) (UniProt P78540); experiment: in vitro enzyme assay to detect the production of urea directly proportional to the activity of Arginase II; type: functional; conditions: 33.3 µM; also: in the data most compounds retested in dose-response had high values
# T2 sequence (whole entry): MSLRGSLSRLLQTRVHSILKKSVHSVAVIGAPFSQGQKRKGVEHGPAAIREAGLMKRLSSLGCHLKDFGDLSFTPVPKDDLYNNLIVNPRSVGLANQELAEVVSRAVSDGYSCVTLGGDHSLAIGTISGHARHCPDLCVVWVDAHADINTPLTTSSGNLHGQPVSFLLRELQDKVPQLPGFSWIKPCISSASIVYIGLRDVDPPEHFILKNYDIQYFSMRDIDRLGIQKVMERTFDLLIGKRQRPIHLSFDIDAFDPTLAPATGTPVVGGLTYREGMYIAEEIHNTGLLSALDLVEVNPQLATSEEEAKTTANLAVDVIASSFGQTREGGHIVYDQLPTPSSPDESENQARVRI
# [7] = molecular target: T3, Proteasome subunit beta (Trypanosoma cruzi) (UniProt O96673); experiment: Trypanosoma cruzi proteasome chymotrypsin-like activity (TcProtChymo) assay.; also: in the data most compounds retested in dose-response had high values; type: functional; conditions: 9.37 µM
# T3 sequence (whole entry): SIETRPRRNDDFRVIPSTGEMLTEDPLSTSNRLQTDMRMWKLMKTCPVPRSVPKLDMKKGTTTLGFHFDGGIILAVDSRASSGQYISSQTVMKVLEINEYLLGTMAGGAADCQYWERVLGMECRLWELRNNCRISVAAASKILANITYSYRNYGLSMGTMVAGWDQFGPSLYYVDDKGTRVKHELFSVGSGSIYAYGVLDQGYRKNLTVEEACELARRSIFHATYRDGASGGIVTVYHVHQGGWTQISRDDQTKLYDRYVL
# [8] = organism: Homo sapiens; experiment: To identify inhibition of the IFN signalling (Jak-Stat) pathway via expression of an eGFP reporter gene under the control of an IFN-stimulated response element (ISRE) containing MxA promoter.; type: functional; conditions: 30 µM
# [9] = molecular target: T4, Tyrosyl-tRNA synthetase, putative (Trypanosoma cruzi (strain CL Brener)) (UniProt Q4DSP6); experiment: Trypanosoma cruzi tyrosyl tRNA synthetase (TcYRS) _High Tyrosine SOP; type: functional; conditions: 30 µM; also: in the data most compounds retested in dose-response had high values
# T4 sequence (whole entry): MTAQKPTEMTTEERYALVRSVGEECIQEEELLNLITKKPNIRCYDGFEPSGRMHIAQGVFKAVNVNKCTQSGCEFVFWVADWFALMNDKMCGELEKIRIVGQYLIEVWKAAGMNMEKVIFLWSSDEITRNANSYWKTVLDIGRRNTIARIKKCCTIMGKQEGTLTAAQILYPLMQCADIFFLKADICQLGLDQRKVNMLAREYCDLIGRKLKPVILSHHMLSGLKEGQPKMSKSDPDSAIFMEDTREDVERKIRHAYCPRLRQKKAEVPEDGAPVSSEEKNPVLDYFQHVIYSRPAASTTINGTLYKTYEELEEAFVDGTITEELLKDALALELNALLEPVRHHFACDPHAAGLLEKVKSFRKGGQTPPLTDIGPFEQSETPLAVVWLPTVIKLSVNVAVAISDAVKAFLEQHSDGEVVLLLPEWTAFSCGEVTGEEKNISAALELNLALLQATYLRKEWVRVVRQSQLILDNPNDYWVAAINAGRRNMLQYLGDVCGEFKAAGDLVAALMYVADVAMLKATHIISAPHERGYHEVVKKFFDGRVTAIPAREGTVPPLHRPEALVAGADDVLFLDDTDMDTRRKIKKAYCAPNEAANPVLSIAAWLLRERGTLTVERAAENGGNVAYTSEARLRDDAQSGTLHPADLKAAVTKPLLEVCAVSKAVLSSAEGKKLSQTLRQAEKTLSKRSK
# [10] = molecular target: T4, Tyrosyl-tRNA synthetase, putative (Trypanosoma cruzi (strain CL Brener)); experiment: Trypanosoma cruzi tyrosyl tRNA synthetase (TcYRS) SOP; type: functional; conditions: 30 µM
# [11] = molecular target: Chromo domain-containing protein 1 (Saccharomyces cerevisiae (strain ATCC 204508 / S288c) (Baker's yeast)) (UniProt P32657); experiment: ScCHD-1 Enzyme Inhibition Assay; type: functional; conditions: 30 µM; also: in the data most compounds retested in dose-response had high values
# Chromo domain-containing protein 1 (Saccharomyces cerevisiae (strain ATCC 204508 / S288c) (Baker's yeast)), sequence (P32657 whole entry, the tested form may be a part): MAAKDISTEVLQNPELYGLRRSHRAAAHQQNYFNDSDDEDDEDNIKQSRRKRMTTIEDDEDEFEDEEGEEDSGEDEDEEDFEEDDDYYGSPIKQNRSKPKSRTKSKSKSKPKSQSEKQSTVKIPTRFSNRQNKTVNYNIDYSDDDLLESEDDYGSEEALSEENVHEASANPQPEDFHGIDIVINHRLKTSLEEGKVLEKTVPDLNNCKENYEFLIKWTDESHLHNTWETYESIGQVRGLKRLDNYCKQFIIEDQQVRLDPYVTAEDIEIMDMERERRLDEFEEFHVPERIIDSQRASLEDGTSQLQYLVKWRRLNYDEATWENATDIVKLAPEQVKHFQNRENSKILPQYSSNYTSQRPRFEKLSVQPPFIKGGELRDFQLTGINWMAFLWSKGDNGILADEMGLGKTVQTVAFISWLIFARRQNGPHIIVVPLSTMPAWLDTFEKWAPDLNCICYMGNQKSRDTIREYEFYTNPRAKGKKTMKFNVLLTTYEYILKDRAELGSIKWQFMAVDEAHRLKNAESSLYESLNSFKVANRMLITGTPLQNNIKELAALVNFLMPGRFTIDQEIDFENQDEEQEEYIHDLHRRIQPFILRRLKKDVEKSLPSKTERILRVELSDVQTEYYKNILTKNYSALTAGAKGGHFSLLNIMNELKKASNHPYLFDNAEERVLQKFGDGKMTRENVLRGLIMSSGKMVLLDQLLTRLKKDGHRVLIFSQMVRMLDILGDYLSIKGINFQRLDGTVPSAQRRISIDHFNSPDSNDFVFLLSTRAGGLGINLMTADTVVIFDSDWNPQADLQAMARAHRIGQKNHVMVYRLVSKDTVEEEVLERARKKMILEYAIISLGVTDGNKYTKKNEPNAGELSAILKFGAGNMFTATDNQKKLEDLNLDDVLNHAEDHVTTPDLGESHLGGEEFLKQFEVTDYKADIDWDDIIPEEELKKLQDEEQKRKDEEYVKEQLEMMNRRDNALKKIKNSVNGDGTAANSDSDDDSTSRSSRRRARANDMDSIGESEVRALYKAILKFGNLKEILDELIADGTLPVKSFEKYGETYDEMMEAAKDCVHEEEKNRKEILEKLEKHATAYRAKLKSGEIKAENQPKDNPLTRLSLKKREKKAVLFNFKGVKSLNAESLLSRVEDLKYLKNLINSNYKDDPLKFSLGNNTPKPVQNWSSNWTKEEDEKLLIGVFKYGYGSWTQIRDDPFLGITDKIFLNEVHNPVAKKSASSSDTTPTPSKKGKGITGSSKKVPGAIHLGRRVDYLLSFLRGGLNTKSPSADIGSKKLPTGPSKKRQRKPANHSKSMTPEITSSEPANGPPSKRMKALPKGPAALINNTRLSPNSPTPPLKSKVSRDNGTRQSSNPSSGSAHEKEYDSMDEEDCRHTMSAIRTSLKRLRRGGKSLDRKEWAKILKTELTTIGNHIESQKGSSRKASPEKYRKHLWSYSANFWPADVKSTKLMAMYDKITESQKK
# Sialic acid-binding Ig-like lectin 9 (Homo sapiens), sequence (Q9Y336 whole entry): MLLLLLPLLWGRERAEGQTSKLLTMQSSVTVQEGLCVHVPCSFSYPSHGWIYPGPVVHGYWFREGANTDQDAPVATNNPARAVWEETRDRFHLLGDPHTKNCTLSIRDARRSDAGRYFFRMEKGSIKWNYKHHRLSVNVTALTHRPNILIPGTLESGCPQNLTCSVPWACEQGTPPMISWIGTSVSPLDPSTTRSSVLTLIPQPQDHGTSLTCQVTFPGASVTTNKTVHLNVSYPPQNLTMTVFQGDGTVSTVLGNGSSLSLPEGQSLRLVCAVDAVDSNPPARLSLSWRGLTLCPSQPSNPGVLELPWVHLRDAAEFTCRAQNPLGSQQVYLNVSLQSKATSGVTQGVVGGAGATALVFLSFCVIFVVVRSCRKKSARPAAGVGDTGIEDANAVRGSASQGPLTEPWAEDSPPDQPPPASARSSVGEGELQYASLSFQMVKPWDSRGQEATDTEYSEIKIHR
# Protein translocase subunit SecA (Escherichia coli (strain K12)), sequence (P10408 whole entry): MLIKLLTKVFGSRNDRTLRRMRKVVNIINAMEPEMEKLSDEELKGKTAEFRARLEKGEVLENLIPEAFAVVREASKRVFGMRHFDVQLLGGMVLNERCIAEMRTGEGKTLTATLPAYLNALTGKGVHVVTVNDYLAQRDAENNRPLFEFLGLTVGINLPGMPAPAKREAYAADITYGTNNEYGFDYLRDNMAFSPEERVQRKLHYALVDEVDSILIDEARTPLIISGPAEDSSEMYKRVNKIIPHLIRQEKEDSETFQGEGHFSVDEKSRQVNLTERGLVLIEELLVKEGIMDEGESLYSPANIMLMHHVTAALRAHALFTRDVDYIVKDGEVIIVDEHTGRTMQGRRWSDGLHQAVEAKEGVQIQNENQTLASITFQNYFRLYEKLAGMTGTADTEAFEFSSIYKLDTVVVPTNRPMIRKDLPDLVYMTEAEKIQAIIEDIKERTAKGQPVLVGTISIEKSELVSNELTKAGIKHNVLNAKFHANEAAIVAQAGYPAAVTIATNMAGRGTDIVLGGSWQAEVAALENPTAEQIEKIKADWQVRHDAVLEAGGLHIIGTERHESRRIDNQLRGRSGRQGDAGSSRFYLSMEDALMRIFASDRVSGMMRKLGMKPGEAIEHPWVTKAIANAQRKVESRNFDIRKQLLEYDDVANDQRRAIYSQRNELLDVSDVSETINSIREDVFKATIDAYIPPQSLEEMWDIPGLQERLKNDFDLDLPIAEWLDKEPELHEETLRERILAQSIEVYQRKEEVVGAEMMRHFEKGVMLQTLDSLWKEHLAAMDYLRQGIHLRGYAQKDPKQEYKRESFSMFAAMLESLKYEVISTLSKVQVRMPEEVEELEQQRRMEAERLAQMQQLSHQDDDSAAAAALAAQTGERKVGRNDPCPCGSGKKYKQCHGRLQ
Compound,Percent Effect [1] [%],Percent Effect [2] [%],Percent Effect [3] [%],Percent Effect [4] [%],Percent Effect [5] [%],Percent Effect [6] [%],Percent Effect [7] [%],Percent Effect [8] [%],Percent Effect [9] [%],Percent Effect [10] [%],Percent Effect [11] [%]
Cc1nc(C2CCCN(C(=O)c3cccc4c3OCO4)C2)no1 (stereo unspecified),-0.923,11.4,6.75,0.303,-5.03,-3.23,19.9,3.42,4.17,10.1,-23.7
CCO[C@@H]1CO[C@@]2(CCCN(C(=O)c3ccc(OC)c(F)c3)C2)C1,-3.5,10.4,6.36,-0.114,-3.06,11,16.5,6.86,11.6,8.97,-7.2
Cc1ccc(N2CCCC(NCC(=O)NC3CCOCC3)C2)nn1 (stereo unspecified),-5.04,-3.8,-5.1,4.11,-1.13,4.95,3.94,-13.5,0,5.06,-2.4
Cc1ncc2c(n1)CN(Cc1noc(C3CC3)n1)CC2,-6.18,15.6,-33.1,11.6,5.43,2.85,8.11,2.58,6.8,19.5,-13.7
CC(=O)Nc1nc(C(=O)N2CCCC(n3ccnc3)C2)cs1 (stereo unspecified),-2.04,-7.89,-5.64,-2.76,-6.44,3.6,-6.34,-6.45,2.46,1.24,5.04
NC(=O)COc1ccc(CNCc2ccc(F)c(F)c2)cc1,-4.2,6.94,2.35,-0.752,0.486,3.53,11.2,-7.28,7.37,7.69,-2.75
CC(=O)N(Cc1noc(C2CC2)n1)C1CCN(Cc2cccnc2)C1 (stereo unspecified),-2.68,13.5,-6.59,0.785,-1.76,-0.185,2.51,12.5,4.95,18.3,-7.09
CCc1nc2n(n1)CC(NCC(=O)Nc1nccs1)CC2 (stereo unspecified),-2.54,-2.53,-11.6,-5.43,-5.95,-1.9,-0.737,15.1,2.46,-8.86,-2.63
CO[C@H]1CCN(Cc2cnn(C)c2)[C@@H]2CN(Cc3cccnc3)C[C@H]12,-0.848,12,6.27,-3.02,-3.93,-8.63,9.06,-3.47,2.12,5.13,-7.83
CS(=O)(=O)CC(=O)N1C[C@H]2CCC[C@@]2(COCc2ccccn2)C1,-1.45,2.7,-3.2,0.525,-0.88,11.2,26,-5.57,0,17.9,0.642
Cc1ccc(CC(=O)N2CC[C@@H]3CN(CCN(C)C)CCO[C@@H]3C2)cc1,-0.0347,8.11,9.51,-10.3,-7.33,2.87,19.7,4.98,4.32,5.13,-4.03
Cc1nnc(C(C)NCC2(c3ccc(Cl)cc3)CCCC2)o1 (stereo unspecified),-2.66,-8.11,-5.55,5.04,-1.74,-4.76,7.07,19.5,0.529,-4.88,0.504
Cc1nc(C)n(CC2CCCCN2CCS(C)(=O)=O)n1 (stereo unspecified),-4.31,-2.7,0.489,0.818,-3.09,-3.33,11.7,8.2,-2.65,-4.88,-3.45
CCn1ccnc1CN1CCC(CNC(=O)c2ccc(C)nc2)C1 (stereo unspecified),-0.749,10.4,4.72,15.7,6.39,-1.38,12,15.6,8.6,16.1,-3.08
Cc1ccc(CN2CCC[C@]3(C(=O)O)CN(c4ncccn4)C[C@@H]3C2)o1,-3.35,5.33,-3.88,3.31,0.579,-39.6,3.59,-0.723,5.21,-15,-7.67
CC(O)CN1CCC(CNCc2cccc(Br)c2)CC1 (stereo unspecified),-6.33,5.41,-21.1,11.5,-4.25,-5.61,-0.721,11.2,2.46,-1.24,4.26
Cc1cnc(C(=O)N2CCCC(n3ccnc3C)C2)cn1 (stereo unspecified),-4.96,5.26,-7.85,7.54,8.5,0.36,3.13,3.76,5.42,18.5,-4.86
COc1ccc(CN2CCc3ncnc(OC(C)C)c3CC2)cc1,2.24,10.7,7.06,-5.75,-6.37,-53.9,16.2,19,-14.6,0,-4.41
CC(C)c1nc2n(n1)CC(NCc1nnc(-c3ccco3)o1)CC2 (stereo unspecified),-2.41,0,-14.3,-0.788,5.94,0.802,-3.06,-2.24,3.45,6.17,-0.171
O=C(c1cccnc1)N1CCc2ncnc(C3CCOC3)c2CC1 (stereo unspecified),0.619,10.7,5.98,-10.8,-5.71,3.5,10.8,2.86,4.25,11.5,3.31
COc1cc(CNC2CCCc3c2cnn3C)cc(OC)c1 (stereo unspecified),-5.5,8.11,139,9.27,1.6,-3.61,-1.44,2.92,5.42,3.7,-10
